Measured values from PubChem BioAssay AID602399 (Sanford-Burnham Center for Chemical Genomics, 2012).
Hit rate of the full screen: of about 360,000 compounds, about 2,800 (0.78%) were called active. Only a selection was taken, and actives are over-represented in it overall. Values without a mark were called inactive. Cut-off read from the data, not from the text of the source: active = inhibition above about 26%; inactive = the rest.

What follows are molecules tested on Nicotinate-nucleotide adenylyltransferase NadD (Staphylococcus aureus N315) (assay: S. aureus NadD enzyme activity blockers – biochemical, colorimetric, uHTS, primary screen (AID 602399)). Conditions: purified NadD enzyme, colorimetric absorbance read-out; at 20 µM; active compounds read high.
`Cc1c(Cl)c([N+](=O)[O-])nn1CCCC(=O)NC(C)c1ccccc1` (stereo not drawn) showed an inhibition of 1.25%.
`CCC(=C/c1sc2ccc3ccccc3c2[n+]1C)/C=C1\Sc2ccc3ccccc3c2N1C` was tested, and the inhibition was 38.9% (active).
In the case of `CCc1ccc(OCC(=O)NCC(c2ccc(Cl)cc2)N2CCCCC2)cc1` (stereo not drawn), the inhibition is reported as -9.2%.
`N#CNC1=NCN(CCc2ccccc2)CN1` was tested, and the inhibition was 3.37%.
`COC(=O)c1sccc1NC(=O)CC1C(=O)NCCN1C(=O)Nc1ccc(F)cc1F` (stereo not drawn) was tested, and the inhibition was -5.08%.
Work on `CSc1nsc(SC)c1NC(=O)OC1CCCCC1` yielded an inhibition of -1.66%.
For `CS(=O)(=O)c1ccc2c(c1)SC1=NC(=O)/C(=C/c3ccco3)C(=N)N12`, the inhibition was 35% (active).
Molecule `O=C(O)CCN(Cc1ccccc1)S(=O)(=O)c1c(Cl)cccc1Cl` has an inhibition of -4.97%.
Molecule `Cc1c(CN2CCCCC2)c(O)n(CCO)c(=O)c1C#N` has an inhibition of -2.39%.
`O=C1NC[C@H](Cc2ccc(O)cc2)N(C[C@H]2CCCN2C[C@H](Cc2ccccc2)N2C[C@H](Cc3ccccc3)N(CCc3ccccc3)C(=O)C2=O)C1=O` was tested, and the inhibition was 24%.
`COc1ccccc1C(=O)NCC(=O)OCC(=O)Nc1nnc(-c2ccccc2)o1` was tested, and the inhibition was 10.3%.
With `CCOC(=O)c1sc(=NC(=O)c2ccc(Br)cc2)n(C)c1C` the inhibition was -0.0934%.
`COc1ccc(NS(=O)(=O)c2ccc(NC(=S)NC(=O)/C=C/c3ccc(C)cc3)cc2)nn1` was tested, and the inhibition was 52.5% (active).
Molecule `Cc1cc(-c2n[nH]c(=S)n2/N=C/C(Br)=C/c2ccccc2)n[nH]1` has an inhibition of 17.3%.
`O=C(CSc1nnc(-c2cnccn2)n1Cc1ccco1)c1ccc(Cl)c(Cl)c1` showed an inhibition of 10.3%.
`Cc1c(C(=O)OCC(=O)N(CCC#N)c2ccccc2)oc2c1ccc1ccccc12` was tested, and the inhibition was -4.25%.
`COc1cccc(C(O)c2nc(-c3ccc(C)c(C)c3)cs2)c1` (stereo not drawn) showed an inhibition of -4.75%.
In the case of `C[C@H]1CN([C@@H](C)CO)C(=O)c2cc(-c3ccccc3F)cnc2O[C@H]1CN(C)C(=O)C1CCOCC1`, the inhibition is reported as -1.92%.
`COC(=O)c1cccc(N(CC(=O)NCC2CCCO2)C(=O)CCC(=O)Nc2cc(C)on2)c1` (stereo not drawn) was tested, and the inhibition was -10.6%.
`COc1ccc(OC)c(/C=N/NC(=O)CSc2nnc(C)n2-c2ccccc2)c1` gave an inhibition of 4.2%.
`Cc1nccc(-c2ccc(-n3c(C)ccc3C)cc2)n1` was tested, and the inhibition was 3.88%.
With `COc1ccc(CCNC(=O)CN2C(=O)CCSc3ccccc32)c(OC)c1` the inhibition was -0.893%.
`O=C(NCC(=O)N1CCN(c2ccccc2O)CC1)c1ccc2ccccc2c1` was tested, and the inhibition was 31.5% (active).
`COc1cccc(/C=C/c2ccc3ccccc3n2)c1OC(C)=O` gave an inhibition of -5.51%.
In the case of `O=C(COC(=O)C1CCCCC1)Nc1ccc([N+](=O)[O-])cc1`, the inhibition is reported as -1.2%.
With `N#CC1=C(SCc2ccc(C#N)cc2)N=C(N)C(c2nc(-c3ccccc3)cs2)C12CCCCC2` (stereo not drawn) the inhibition was 39.1% (active).
Molecule `CCCn1nnnc1NC(=O)COc1ccc(Cl)cc1C` has an inhibition of 8.48%.
In the case of `c1ccc(CN2CCC(N=C3NN=C(c4ccc5c(c4)OCCO5)CS3)CC2)cc1`, the inhibition is reported as 17%.
With `Cc1cccc(NC(=O)c2sc3nc4c(c(-c5ccco5)c3c2N)CCC4)c1` the inhibition was 44.6% (active).
In the case of `Cc1ccc(Cn2nnc3c(=O)[nH]c(C4CCN(S(=O)(=O)/C=C/c5ccccc5)CC4)nc32)cc1`, the inhibition is reported as 31.1% (active).
For `N#CCC(=O)Nc1ccc(C(=O)OCC(=O)Nc2sc3c(c2C#N)CCCC3)cc1`, the inhibition was 32.6% (active).
For `O=C(NNc1c2ccccc2nc2ccccc12)c1cc2ccccc2cc1O`, the inhibition was 50.6% (active).
For `CCOc1ccc(NC(=O)c2ccc(CSc3nnnn3C)cc2)cc1`, the inhibition was -3.76%.
`COc1cccc(OCc2cc(/C=N/NC(=O)c3nc(Cl)c(Cl)c(N)c3Cl)ccc2OC)c1` was tested, and the inhibition was 45.5% (active).
For `CC1CCC2(CC1)NC(=O)N(CC(=O)c1cccn1C)C2=O` (stereo not drawn), the inhibition was -3.17%.
Molecule `COc1ccc(S(=O)(=O)N/N=C\c2ccc(OC)c(COc3ccc(C)cc3[N+](=O)[O-])c2)cc1` has an inhibition of 18.5%.
For `CCOC(=O)C(C)n1nc(-c2ccccc2)c2ccccc2c1=O` (stereo not drawn), the inhibition was 4.56%.
Molecule `CNC[C@H]1Oc2c(NC(=O)C3CCCCC3)cccc2C(=O)N([C@H](C)CO)C[C@@H]1C` has an inhibition of 0.223%.
For `O=C(Nc1nnc(-c2ccccc2)o1)c1cc(-c2cccs2)nc2ccccc12`, the inhibition was 40.6% (active).
In the case of `N#C/C(C(=O)N1CCOCC1)=C1/SC(Cc2ccc(F)cc2)C(=O)N1c1ccccc1` (stereo not drawn), the inhibition is reported as 5.64%.
`NC(c1ccccc1)c1csc(NC(=O)Nc2cccc(C(F)(F)F)c2)n1` (stereo not drawn) showed an inhibition of 3.58%.
In the case of `CCOc1ccc(CN2CCNC(=O)C2CC(=O)NCCCC2CCCC2)cc1` (stereo not drawn), the inhibition is reported as 8.04%.
In the case of `O=C(NCCCCc1ccccc1)C1CC(c2ccc([N+](=O)[O-])cc2)=NO1` (stereo not drawn), the inhibition is reported as -8.64%.
